Test results reported in the supplement of paper PMC8728848.
Shown is part of a subset that was picked to be rich in the strongest signals.

Legend:
Assay in all cases: glycan array binding signal (z-score within array); higher = stronger binding
Conditions in all cases: glycan notation: IUPAC condensed, linker removed
[1] = target: GlcNAc(b1-2)[GlcNAc(b1-6)]Man(a1-6)[GlcNAc(b1-2)Man(a1-3)]Man(b1-4)GlcNAc(b1-4)[Fuc(a1-6)]GlcNAc
How it was run: (§1)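 Arrays were curated from the Consortium for Functional Glycomics database, 3228 in total, and kept only where the protein sequence was available. Binding is expressed as a within-array Z-score. This score was averaged across arrays of the same protein sequence at different concentrations or buffers and across linkers, and negative values can be read as non-binding.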

[2] = target: GlcNAc(b1-3)Gal(b1-4)Glc
How it was run: as §1

[3] = target: GlcNAc(b1-3)Gal(b1-4)GlcNAc(b1-3)Gal(b1-4)GlcNAc(b1-3)Gal(b1-4)GlcNAc(b1-2)Man(a1-3)[GlcNAc(b1-3)Gal(b1-4)GlcNAc(b1-3)Gal(b1-4)GlcNAc(b1-3)Gal(b1-4)GlcNAc(b1-2)Man(a1-6)]Man(b1-4)GlcNAc(b1-4)GlcNAc
How it was run: as §1

[4] = target: GlcNAc(b1-3)Gal(b1-4)GlcNAc(b1-3)Gal(b1-4)GlcNAc(b1-3)Gal(b1-4)GlcNAc(b1-3)Gal(b1-4)GlcNAc(b1-2)Man(a1-3)[GlcNAc(b1-3)Gal(b1-4)GlcNAc(b1-3)Gal(b1-4)GlcNAc(b1-3)Gal(b1-4)GlcNAc(b1-3)Gal(b1-4)GlcNAc(b1-2)Man(a1-6)]Man(b1-4)GlcNAc(b1-4)GlcNAc
How it was run: as §1

[5] = target: GlcNAc(b1-3)Gal(b1-4)GlcNAc(b1-6)[GlcNAc(b1-3)]Gal(b1-4)GlcNAc
How it was run: as §1

[6] = target: GlcNAc(b1-3)GalNAc
How it was run: as §1

[7] = target: GlcNAc(b1-4)GlcNAc(b1-4)GlcNAc
How it was run: as §1

[8] = target: GlcNAc(b1-4)GlcNAc(b1-4)GlcNAc(b1-4)GlcNAc(b1-4)GlcNAc
How it was run: as §1

[9] = target: GlcNAc(b1-4)GlcNAc(b1-4)GlcNAc(b1-4)GlcNAc(b1-4)GlcNAc(b1-4)GlcNAc
How it was run: as §1

[10] = target: Man(a1-3)[Man(a1-6)]Man(b1-4)GlcNAc(b1-4)[Fuc(a1-6)]GlcNAc
How it was run: as §1

[11] = target: Neu5Ac(a2-3)Gal(b1-3)GlcNAc(b1-2)[Neu5Ac(a2-3)Gal(b1-3)GlcNAc(b1-4)]Man(a1-6)[Neu5Ac(a2-3)Gal(b1-3)GlcNAc(b1-2)Man(a1-3)]Man(b1-4)GlcNAc(b1-4)GlcNAc
How it was run: as §1

[12] = target: Neu5Ac(a2-3)Gal(b1-3)[Neu5Ac(a2-6)]GlcNAc(b1-3)[Fuc(a1-3)[Gal(b1-4)]GlcNAc(b1-6)]Gal(b1-4)Glc
How it was run: as §1

[13] = target: Neu5Ac(a2-3)Gal(b1-4)[Fuc(a1-3)]GlcNAc(b1-3)Gal(b1-4)GlcNAc
How it was run: as §1

[14] = target: Neu5Ac(a2-3)Gal(b1-4)[Fuc(a1-3)]GlcNAc(b1-6)[Gal(b1-3)]GalNAc
How it was run: as §1

[15] = target: Neu5Ac(a2-3)[GalNAc(b1-4)]Gal(b1-4)GlcNAc
How it was run: as §1

[16] = target: Neu5Ac(a2-6)Gal(b1-3)GlcNAc(b1-3)[Gal(b1-4)GlcNAc(b1-6)]Gal(b1-4)Glc
How it was run: as §1

[17] = target: Neu5Ac(a2-6)Gal(b1-4)GlcNAc(b1-2)Man(a1-3)Man(b1-4)GlcNAc(b1-4)GlcNAc
How it was run: as §1

[18] = target: Neu5Ac(a2-6)Gal(b1-4)GlcNAc(b1-2)Man(a1-6)[GlcNAc(b1-2)Man(a1-3)]Man(b1-4)GlcNAc(b1-4)GlcNAc
How it was run: as §1

[19] = target: Neu5Ac(a2-6)Gal(b1-4)GlcNAc(b1-3)Gal(b1-4)GlcNAc(b1-3)[Neu5Ac(a2-6)Gal(b1-4)GlcNAc(b1-3)Gal(b1-4)GlcNAc(b1-6)]GalNAc
How it was run: as §1

[20] = target: Neu5Ac(a2-6)Gal(b1-4)GlcNAc(b1-3)Gal(b1-4)GlcNAc(b1-6)[Gal(b1-3)]GalNAc
How it was run: as §1

[21] = target: Neu5Ac(a2-6)GalNAc
How it was run: as §1

[22] = target: Neu5Ac(a2-6)GlcNAc(b1-4)GlcNAc(b1-4)GlcNAc
How it was run: as §1

[23] = target: Neu5Ac(a2-8)Neu5Ac(a2-3)Gal(b1-3)GalNAc(b1-4)[Neu5Ac(a2-8)Neu5Ac(a2-3)]Gal(b1-4)Glc
How it was run: as §1

[24] = target: Neu5Ac(a2-8)Neu5Ac(a2-8)Neu5Ac(a2-3)[Gal(b1-3)GalNAc(b1-4)]Gal(b1-4)Glc
How it was run: as §1

[25] = target: Neu5Ac(a2-8)Neu5Ac(a2-8)Neu5Ac(a2-3)[GalNAc(b1-4)]Gal(b1-4)Glc
How it was run: as §1

B1: Nc3LysM (protein)
chain: QFTVPPDTTAEPNTIKTCTWWHVAGSGDSCTSIASTYGITSEQFARWDMETTDSPKNPSVATACKLTVGNSYCIENNFGQDDPPTPSISSSTLIGTATTSTTASTTTGNGISTPTPIQEGMETATTTTSSGNGITTPTPTQAGMETVGNCDRFHLVKSGDQCGTIASTYGITLANFYSWNPAVGTSCQSLWLDTYVCVRTIGFVPPKTTTTTTKKPTSTTSAGGVATPTPTQPGMETVSGCKKFHKGRGNVSTVASGDQCGTIATRYGISLANFYSWNPAVGSSCQTLWLDYYVCVGR
glycan array binding signal (z-score) [1]: -0.037 | glycan array binding signal (z-score) [2]: -0.132 | glycan array binding signal (z-score) [3]: -0.013 | glycan array binding signal (z-score) [4]: -0.036 | glycan array binding signal (z-score) [5]: 0.184 | glycan array binding signal (z-score) [6]: 0.056 | glycan array binding signal (z-score) [7]: 2.52 | glycan array binding signal (z-score) [8]: 17.3 | glycan array binding signal (z-score) [9]: 16.7 | glycan array binding signal (z-score) [10]: 0.04 | glycan array binding signal (z-score) [11]: 0.123 | glycan array binding signal (z-score) [12]: -0.004 | glycan array binding signal (z-score) [13]: 0.009 | glycan array binding signal (z-score) [14]: -0.127 | glycan array binding signal (z-score) [15]: -0.172 | glycan array binding signal (z-score) [16]: -0.162 | glycan array binding signal (z-score) [17]: 0.14 | glycan array binding signal (z-score) [18]: 0.31 | glycan array binding signal (z-score) [19]: 0.111 | glycan array binding signal (z-score) [20]: -0.099 | glycan array binding signal (z-score) [21]: 0.071 | glycan array binding signal (z-score) [22]: -0.143 | glycan array binding signal (z-score) [23]: -0.231 | glycan array binding signal (z-score) [24]: 0.394 | glycan array binding signal (z-score) [25]: -0.059
